Measured values published in ChEMBL document CHEMBL3988442, “University of Dundee, Small-Polar-MMV Screening Library” (2021).
For some of these results: Potency and affinity values are given separately.

Key:
Set-up in all cases: scale not given: direction of the effect not stated beside the values
[1] = biological target: Protein translocase subunit SecA (Escherichia coli (strain K12)) (UniProt P10408); assay: Assay to Identify E. coli SecA ATPase Inhibitors; assay type: functional; conditions: 30 µM
[2] = biological target: T1, Ubiquitin-activating enzyme e1, putative (Leishmania donovani (strain BPK282A1)) (UniProt E9BSI1); assay: Leishmania donovani Ubiquitin Activating Enzyme (LdE1); assay type: functional; conditions: 30 µM
T1 sequence (whole entry): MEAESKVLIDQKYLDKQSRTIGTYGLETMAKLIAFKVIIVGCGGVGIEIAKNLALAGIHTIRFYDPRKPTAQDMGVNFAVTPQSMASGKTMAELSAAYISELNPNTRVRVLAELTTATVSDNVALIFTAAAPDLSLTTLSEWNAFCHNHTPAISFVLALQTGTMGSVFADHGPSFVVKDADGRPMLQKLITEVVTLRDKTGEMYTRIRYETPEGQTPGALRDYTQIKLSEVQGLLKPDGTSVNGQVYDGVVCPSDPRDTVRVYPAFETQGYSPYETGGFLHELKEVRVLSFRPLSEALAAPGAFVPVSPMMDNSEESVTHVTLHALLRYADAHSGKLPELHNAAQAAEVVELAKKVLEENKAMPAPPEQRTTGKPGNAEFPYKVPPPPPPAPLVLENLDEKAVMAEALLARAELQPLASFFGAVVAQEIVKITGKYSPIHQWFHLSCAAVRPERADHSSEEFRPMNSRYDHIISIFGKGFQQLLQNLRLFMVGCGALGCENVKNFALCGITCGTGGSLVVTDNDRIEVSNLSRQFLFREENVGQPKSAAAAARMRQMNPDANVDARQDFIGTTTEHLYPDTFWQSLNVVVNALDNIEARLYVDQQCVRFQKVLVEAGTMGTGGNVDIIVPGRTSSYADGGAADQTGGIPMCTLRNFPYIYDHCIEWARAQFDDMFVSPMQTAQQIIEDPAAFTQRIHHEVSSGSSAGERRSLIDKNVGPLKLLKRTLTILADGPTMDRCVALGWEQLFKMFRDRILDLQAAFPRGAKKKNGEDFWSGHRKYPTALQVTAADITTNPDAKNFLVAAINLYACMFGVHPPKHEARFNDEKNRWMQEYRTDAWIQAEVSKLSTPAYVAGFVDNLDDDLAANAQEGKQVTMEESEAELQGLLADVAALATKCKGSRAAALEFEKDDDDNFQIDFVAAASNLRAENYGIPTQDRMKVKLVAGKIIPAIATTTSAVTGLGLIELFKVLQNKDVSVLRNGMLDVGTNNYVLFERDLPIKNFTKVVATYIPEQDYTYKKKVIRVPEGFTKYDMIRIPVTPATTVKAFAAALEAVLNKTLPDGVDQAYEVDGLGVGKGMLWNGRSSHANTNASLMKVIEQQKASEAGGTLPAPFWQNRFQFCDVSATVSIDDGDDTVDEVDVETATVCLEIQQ

[3] = biological target: AMP-activated protein kinase, AMPK (Homo sapiens) (UniProt P54646+O43741+P54619+Q9UGJ0+Q9Y478+Q13131+Q9UGI9); assay: AMP-dependent Kinase enzyme assay. An in vitro enzyme assay that detects ADP turnover that is directly proportional to AMPK activity. This uses naive AMPK that is activated during the assay with MK-8722; assay type: functional; conditions: 30 µM
[4] = biological target: Sialic acid-binding Ig-like lectin 9 (Homo sapiens) (UniProt Q9Y336); assay: Hs-Siglec9 ALPHAscreen SOP 20170721; conditions: 10 µM
Trypanosoma cruzi = assay: Trypanosoma cruzi phosphomannomutase and mannose-1-phosphate guanylyltransferase assay; assay type: functional; conditions: 10 µM
[5] = biological target: T2, Arginase-2, mitochondrial (Homo sapiens) (UniProt P78540); assay: in vitro enzyme assay to detect the production of urea directly proportional to the activity of Arginase II; assay type: functional; conditions: 33.3 µM; note: in the data most compounds retested in dose-response had high values
T2 sequence (whole entry): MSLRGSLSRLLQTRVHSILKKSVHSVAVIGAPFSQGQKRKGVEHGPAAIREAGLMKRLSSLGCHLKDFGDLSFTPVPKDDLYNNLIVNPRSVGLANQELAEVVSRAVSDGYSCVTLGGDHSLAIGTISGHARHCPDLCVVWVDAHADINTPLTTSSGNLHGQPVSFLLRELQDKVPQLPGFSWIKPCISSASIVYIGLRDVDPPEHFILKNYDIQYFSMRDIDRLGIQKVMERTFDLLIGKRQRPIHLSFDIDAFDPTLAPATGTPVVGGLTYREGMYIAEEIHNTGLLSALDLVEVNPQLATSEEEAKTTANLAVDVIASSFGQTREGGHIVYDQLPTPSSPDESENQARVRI

[6] = biological target: T3, Proteasome subunit beta (Trypanosoma cruzi) (UniProt O96673); assay: Trypanosoma cruzi proteasome chymotrypsin-like activity (TcProtChymo) assay.; note: in the data most compounds retested in dose-response had high values; assay type: functional; conditions: 9.37 µM
T3 sequence (whole entry): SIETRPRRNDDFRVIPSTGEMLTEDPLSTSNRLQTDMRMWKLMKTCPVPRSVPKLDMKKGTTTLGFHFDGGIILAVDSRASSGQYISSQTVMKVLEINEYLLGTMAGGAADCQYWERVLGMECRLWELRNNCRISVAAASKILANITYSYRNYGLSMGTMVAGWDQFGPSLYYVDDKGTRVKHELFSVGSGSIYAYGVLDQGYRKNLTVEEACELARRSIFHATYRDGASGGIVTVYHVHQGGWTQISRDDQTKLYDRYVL

Homo sapiens = organism: Homo sapiens; assay: To identify inhibition of the IFN signalling (Jak-Stat) pathway via expression of an eGFP reporter gene under the control of an IFN-stimulated response element (ISRE) containing MxA promoter.; assay type: functional; conditions: 30 µM
[7] = biological target: T4, Tyrosyl-tRNA synthetase, putative (Trypanosoma cruzi (strain CL Brener)) (UniProt Q4DSP6); assay: Trypanosoma cruzi tyrosyl tRNA synthetase (TcYRS) _High Tyrosine SOP; assay type: functional; conditions: 30 µM; note: in the data most compounds retested in dose-response had high values
T4 sequence (whole entry): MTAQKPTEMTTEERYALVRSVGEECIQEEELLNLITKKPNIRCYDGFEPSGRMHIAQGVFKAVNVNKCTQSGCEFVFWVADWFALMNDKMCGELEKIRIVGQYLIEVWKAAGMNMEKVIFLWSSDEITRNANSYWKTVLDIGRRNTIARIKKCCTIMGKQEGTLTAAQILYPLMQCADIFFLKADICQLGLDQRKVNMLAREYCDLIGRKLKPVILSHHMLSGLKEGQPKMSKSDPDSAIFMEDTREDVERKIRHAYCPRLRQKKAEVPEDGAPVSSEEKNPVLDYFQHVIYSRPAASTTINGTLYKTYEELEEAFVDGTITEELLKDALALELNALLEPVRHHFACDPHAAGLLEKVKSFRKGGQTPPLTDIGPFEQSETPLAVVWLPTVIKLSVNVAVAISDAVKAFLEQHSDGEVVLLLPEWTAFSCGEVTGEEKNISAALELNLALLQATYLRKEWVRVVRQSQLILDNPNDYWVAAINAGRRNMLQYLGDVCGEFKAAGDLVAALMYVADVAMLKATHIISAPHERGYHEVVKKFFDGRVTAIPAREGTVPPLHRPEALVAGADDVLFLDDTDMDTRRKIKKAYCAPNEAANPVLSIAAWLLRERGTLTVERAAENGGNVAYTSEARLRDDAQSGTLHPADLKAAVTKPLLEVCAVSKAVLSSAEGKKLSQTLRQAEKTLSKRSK

[8] = biological target: T4, Tyrosyl-tRNA synthetase, putative (Trypanosoma cruzi (strain CL Brener)); assay: Trypanosoma cruzi tyrosyl tRNA synthetase (TcYRS) SOP; assay type: functional; conditions: 30 µM
[9] = biological target: Chromo domain-containing protein 1 (Saccharomyces cerevisiae (strain ATCC 204508 / S288c) (Baker's yeast)) (UniProt P32657); assay: ScCHD-1 Enzyme Inhibition Assay; assay type: functional; conditions: 30 µM; note: in the data most compounds retested in dose-response had high values
Sequence of Chromo domain-containing protein 1 (Saccharomyces cerevisiae (strain ATCC 204508 / S288c) (Baker's yeast)) (P32657 whole entry, the tested form may be a part): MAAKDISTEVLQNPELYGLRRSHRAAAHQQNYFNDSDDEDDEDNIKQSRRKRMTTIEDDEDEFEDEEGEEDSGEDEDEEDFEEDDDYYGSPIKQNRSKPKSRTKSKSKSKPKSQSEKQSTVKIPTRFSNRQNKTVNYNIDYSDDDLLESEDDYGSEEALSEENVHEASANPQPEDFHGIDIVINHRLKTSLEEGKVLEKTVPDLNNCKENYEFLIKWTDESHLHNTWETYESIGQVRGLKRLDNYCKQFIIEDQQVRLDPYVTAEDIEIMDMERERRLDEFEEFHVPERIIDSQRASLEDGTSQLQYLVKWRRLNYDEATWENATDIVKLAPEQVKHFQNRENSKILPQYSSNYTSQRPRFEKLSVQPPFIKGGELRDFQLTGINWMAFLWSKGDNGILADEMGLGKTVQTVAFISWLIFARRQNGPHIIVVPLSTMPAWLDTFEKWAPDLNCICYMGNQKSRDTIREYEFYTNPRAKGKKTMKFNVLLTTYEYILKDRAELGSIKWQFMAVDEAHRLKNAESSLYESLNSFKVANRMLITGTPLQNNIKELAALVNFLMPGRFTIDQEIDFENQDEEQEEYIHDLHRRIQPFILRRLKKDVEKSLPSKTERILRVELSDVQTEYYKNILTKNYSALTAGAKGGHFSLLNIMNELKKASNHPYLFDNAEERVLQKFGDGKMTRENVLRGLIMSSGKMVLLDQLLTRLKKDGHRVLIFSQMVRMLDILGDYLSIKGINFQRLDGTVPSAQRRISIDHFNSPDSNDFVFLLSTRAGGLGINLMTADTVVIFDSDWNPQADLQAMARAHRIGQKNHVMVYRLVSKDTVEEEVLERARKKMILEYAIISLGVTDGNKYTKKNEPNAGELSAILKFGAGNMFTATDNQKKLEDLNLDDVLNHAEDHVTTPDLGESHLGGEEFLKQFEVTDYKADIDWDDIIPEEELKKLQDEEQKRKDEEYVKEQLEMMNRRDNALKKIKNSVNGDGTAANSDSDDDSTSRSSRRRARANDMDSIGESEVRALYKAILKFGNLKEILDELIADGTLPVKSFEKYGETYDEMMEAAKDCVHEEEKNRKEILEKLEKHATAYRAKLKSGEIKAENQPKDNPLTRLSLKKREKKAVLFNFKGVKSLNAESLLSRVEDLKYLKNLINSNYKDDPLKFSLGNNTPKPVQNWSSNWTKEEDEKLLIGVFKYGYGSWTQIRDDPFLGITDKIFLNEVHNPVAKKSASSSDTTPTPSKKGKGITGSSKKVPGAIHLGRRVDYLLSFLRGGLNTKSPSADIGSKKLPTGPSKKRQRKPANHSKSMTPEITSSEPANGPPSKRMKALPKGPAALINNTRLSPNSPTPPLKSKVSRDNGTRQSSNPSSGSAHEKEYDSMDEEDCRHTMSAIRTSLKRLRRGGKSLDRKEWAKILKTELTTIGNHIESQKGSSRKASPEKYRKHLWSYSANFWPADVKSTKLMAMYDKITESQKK

Sequence of Protein translocase subunit SecA (Escherichia coli (strain K12)) (P10408 whole entry): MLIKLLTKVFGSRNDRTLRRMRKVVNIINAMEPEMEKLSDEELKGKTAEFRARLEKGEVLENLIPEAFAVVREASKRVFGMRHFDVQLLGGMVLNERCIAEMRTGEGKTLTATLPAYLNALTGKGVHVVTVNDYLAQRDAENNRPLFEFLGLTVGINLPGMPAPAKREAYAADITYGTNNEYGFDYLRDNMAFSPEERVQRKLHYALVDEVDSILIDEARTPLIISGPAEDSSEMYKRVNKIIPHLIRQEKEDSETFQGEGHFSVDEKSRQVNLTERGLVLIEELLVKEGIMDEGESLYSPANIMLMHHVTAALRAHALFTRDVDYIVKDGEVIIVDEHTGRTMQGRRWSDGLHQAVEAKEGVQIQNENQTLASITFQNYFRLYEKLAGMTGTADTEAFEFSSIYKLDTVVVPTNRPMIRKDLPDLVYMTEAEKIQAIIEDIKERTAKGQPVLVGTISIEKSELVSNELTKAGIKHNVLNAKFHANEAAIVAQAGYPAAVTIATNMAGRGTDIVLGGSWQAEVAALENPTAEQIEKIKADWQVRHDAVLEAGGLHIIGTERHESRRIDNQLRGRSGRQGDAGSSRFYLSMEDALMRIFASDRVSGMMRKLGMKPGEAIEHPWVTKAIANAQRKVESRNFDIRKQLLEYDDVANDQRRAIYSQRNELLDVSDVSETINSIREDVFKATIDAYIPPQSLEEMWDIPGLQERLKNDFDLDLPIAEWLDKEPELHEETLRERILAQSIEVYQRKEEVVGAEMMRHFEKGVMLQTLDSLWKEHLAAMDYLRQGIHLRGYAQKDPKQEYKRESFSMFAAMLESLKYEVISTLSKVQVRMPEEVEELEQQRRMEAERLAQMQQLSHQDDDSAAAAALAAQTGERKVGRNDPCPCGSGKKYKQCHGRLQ
Sequence of Sialic acid-binding Ig-like lectin 9 (Homo sapiens) (Q9Y336 whole entry): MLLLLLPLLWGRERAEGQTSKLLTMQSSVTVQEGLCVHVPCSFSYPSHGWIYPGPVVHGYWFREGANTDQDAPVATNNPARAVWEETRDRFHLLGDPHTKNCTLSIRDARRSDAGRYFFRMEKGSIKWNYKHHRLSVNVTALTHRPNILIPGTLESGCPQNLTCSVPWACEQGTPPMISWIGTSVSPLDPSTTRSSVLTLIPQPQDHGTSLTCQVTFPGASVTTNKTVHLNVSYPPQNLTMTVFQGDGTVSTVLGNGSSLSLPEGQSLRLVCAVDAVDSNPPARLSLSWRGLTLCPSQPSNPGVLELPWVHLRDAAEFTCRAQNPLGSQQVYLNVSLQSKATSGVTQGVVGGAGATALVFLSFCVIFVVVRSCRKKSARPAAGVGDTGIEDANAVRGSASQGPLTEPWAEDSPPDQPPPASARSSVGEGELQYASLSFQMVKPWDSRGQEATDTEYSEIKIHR

| Structure (SMILES) | Percent Effect [1] | Percent Effect [2] | Percent Effect [3] | Percent Effect [4] | Percent Effect (Trypanosoma cruzi) | Percent Effect [5] | Percent Effect [6] | Percent Effect (Homo sapiens) | Percent Effect [7] | Percent Effect [8] | Percent Effect [9] |
| --- | --- | --- | --- | --- | --- | --- | --- | --- | --- | --- | --- |
| Cc1ccc(CNC(c2ccccc2)c2nccn2C)cc1C (configuration not stated) | -0.655% | 18.9% | -5.59% | 9.13% | 2.32% | -0.554% | 8.08% | 30.7% | 10.9% | 25.6% | -5.06% |
| CCc1n[nH]c(C2CN(C(=O)Cn3ccccc3=O)CCO2)n1 (configuration not stated) | 0.155% | 16.5% | -10.9% | -3.88% | 0.718% | 6.67% | 17.1% | 2.18% | 3.12% | 12.7% | -24.2% |
| c1coc(-c2noc(CN3CC(n4cccn4)C3)n2)c1 | -5.48% | 7.79% | 3% | -4.91% | 0.49% | 1.05% | 2.18% | 19.4% | 3.81% | 9.41% | -11.1% |
| Cc1ccc(CNC(=O)Cn2ncc3c2c(C)nn3C)cc1 | 0.175% | 4% | 4.44% | 1.31% | -6.68% | -16.4% | 10.2% | 6.77% | 3.17% | 7.69% | -8.77% |
| O=C(Nc1ccnc(OC2CCOC2)c1)c1cc(F)ccc1F (configuration not stated) | -5.45% | -1.39% | 2.94% | 5.39% | -1.65% | -2.65% | 11.6% | 2.19% | -5.26% | -10.3% | 9.81% |
| CCn1ccnc1CN1CCN(C(C)C(=O)N2CCC(C)CC2)CC1 (configuration not stated) | -2.02% | 2.7% | -8.85% | 9.21% | 2.88% | -3.14% | 15.4% | 11% | 3.96% | 11% | -4.46% |
| O=S(=O)(CCNCc1cccc2c1OCCO2)N1CCOCC1 | 0.589% | 10.8% | -8.76% | 1% | -0.965% | -0.476% | 9.14% | 24.3% | 5.82% | 4.88% | -2.36% |
| CC1CN(CC(=O)Nc2nncs2)CCN1c1nccs1 (configuration not stated) | 1.26% | 8.11% | -4.77% | -8.19% | -5.29% | 0.924% | 16.5% | 25.9% | 4.95% | 18.3% | -4.83% |
| Cc1nc(C)n(CC2CCCCN2CC(=O)Nc2ccncc2)n1 (configuration not stated) | 1.21% | 23.4% | -4.4% | -2.19% | -9.74% | 3.56% | 8.11% | 27.5% | 5.83% | -2.44% | -9.59% |
| CCc1ncc2c(n1)CN(Cc1nc(-c3ccccn3)no1)CC2 | -8.41% | 15.8% | -29.3% | 15.4% | 11.7% | 1.44% | 2.79% | -20.6% | 15.3% | 25.9% | -10.3% |
| CNC(=O)c1ccc(C(=O)N2CCCC(n3cc(C)cn3)C2)cn1 (configuration not stated) | -7.4% | 26% | -0.148% | 5.41% | 9.18% | 3.56% | 12% | 26.2% | 9.71% | 26.8% | -11.2% |
| CCN(C1CCS(=O)(=O)C1)S(=O)(=O)c1cccc2cc(C)cnc12 (configuration not stated) | -4.6% | 21.1% | 5.96% | -4.93% | -4.01% | 3.96% | 4.99% | 14.3% | 6.4% | 18.5% | -6.57% |
| Cc1noc([C@H]2C[C@@H]3CCN(C(=O)C4CCOCC4)C[C@H]3O2)n1 | -3.88% | 0% | 7.28% | 1.95% | -3.81% | 8.6% | 17% | -2.45% | 1.08% | 5.13% | 3.17% |
| OC(CN1CCOCC1)c1ccc(OC(F)(F)F)cc1 (configuration not stated) | -5.02% | 2.7% | 35.5% | -1.38% | 0.283% | 0.401% | 4.32% | 1.68% | 6.4% | 13.6% | -7.59% |
| NC(=O)CCOc1nc(-c2ccccc2Cl)no1 | -6.94% | 2.74% | -11.9% | 31.6% | 8.23% | -1.82% | 8.87% | -2.22% | 4.3% | 15% | -6.33% |
| COC[C@H]1CCC[C@]12CN(C(=O)NCc1ccccc1)CCO2 | -5% | 20% | -4.55% | 9.51% | 2.75% | -7.22% | 13.5% | 2.52% | 3.17% | 10.3% | -9.21% |
| CCC(CNC(=O)c1cc(OC)ccc1Br)N1CCc2ccccc2C1 (configuration not stated) | 0.461% | 0% | 3.64% | 9.31% | -7.14% | -4.29% | 20.3% | 11.2% | -0.529% | -2.44% | -4.45% |
